Laboratory results reported in PubChem BioAssay (NCI).
Compounds without any hit were thinned out: in the full panel of roughly 79,000, 15% have a hit. No stated cut-off is given here; in the data, active means growth inhibition above about 70%; inactive means the rest. Where a SMILES comes first, the peptide text is derived from it. [ ]: non-standard residue; d: D form. ξ: configuration not given here. ξV = CC(C)C(N)C(=O)O

Legend:
[1] = NCI Yeast Anticancer Drug Screen. Data for the rad50 strain (AID 155);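 further: 0% = growth of vehicle-only cultures of the same strain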; details: S. cerevisiae rad50 strain growth inhibition; at 50.0 µM; active compounds read high
In short: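 Yeast carrying a defined DNA repair defect were exposed to test compounds, and growth was compared with vehicle-treated controls to give percent inhibition.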

[2] = NCI Yeast Anticancer Drug Screen. Data for the mec2-1 strain (AID 157); details: S. cerevisiae mec2-1 strain, at 50.0 µM, active compounds read high
In short: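 Test agents were screened against the mec2-1 yeast strain, with defined DNA repair or cell cycle alteration. Growth was scored as inhibition against vehicle-only controls.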

[3] = NCI Yeast Anticancer Drug Screen. Data for the sgs1 mgt1 strain (AID 161);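 further: 0% = growth of cultures given vehicle only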; details: S. cerevisiae sgs1 mgt1 strain, at 50.0 µM, active compounds read high
In short: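 Mutant yeast exposed to compound; growth scored against vehicle-only wells.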

[4] = NCI Yeast Anticancer Drug Screen. Data for the cln2 rad14 strain (AID 165);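 further: 0% = growth equal to vehicle treated cultures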; details: S. cerevisiae cln2 rad14 strain, at 50.0 µM, active compounds read high
In short: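 Growth of compound-exposed yeast (cln2 rad14 genotype) measured and expressed as inhibition relative to vehicle.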

[5] = NCI Yeast Anticancer Drug Screen. Data for the bub3 strain (AID 167); details: S. cerevisiae bub3 mutant strain, at 50.0 µM, active compounds read high
In short: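 Compounds were applied to a genetically altered yeast strain carrying a cell-cycle control defect. Growth inhibition was scored against vehicle-treated controls.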

[6] = NCI Yeast Anticancer Drug Screen. Data for the mlh1 rad18 strain (AID 175); details: S. cerevisiae mlh1 rad18 strain growth inhibition; at 50.0 µM; active compounds read high
In short: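 In this whole-cell yeast screen, a strain with altered DNA damage repair is challenged with compound, and its growth is measured against matched vehicle-treated controls.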

Measured: growth inhibition

Cc1ccc(S(=O)(=O)/C(C#N)=C/n2c(=S)[nH]c3ccc([N+](=O)[O-])cc32)cc1
inactive: [1] -14.3% | [2] -21.1% | [3] -9.05% | [4] -3.25% | [5] -10.6% | [6] 3.3%

C[N+](=C\c1ccccc1O)/N=C\c1ccccc1O
inactive: [1] 7.15% | [2] 2.05% | [3] 6.75% | [4] -35.6% | [5] 8.2% | [6] -1.5%

O=[N+]([O-])c1ccc(N=Cc2ccccc2O)c(O)c1
inactive: [1] 21.9% | [2] -4.05% | [3] 2.75% | [4] -8.55% | [5] 20.8% | [6] -2.05%

COc1ccccc1C1CC(c2ccccc2)=Nc2ccccc2S1 (centres undefined)
inactive: [1] -3.95% | [2] -45.2% | [3] 1.25% | [4] 5.95% | [5] -30.8% | [6] -1.05%

CCOC(=O)C(=CC(CC)CC)C(=O)OCC
inactive: [1] 8.7% | [2] -18.4% | [3] -10.2% | [4] -4.1% | [5] -16.2% | [6] -0.85%

CCCCCCCCC1CC(=O)OC1=O (centres undefined)
inactive: [1] 0.05% | [2] 0.55% | [3] -0.65% | [4] 7.05% | [5] -1.55% | [6] -2.35%

O=C(O)c1ccc(-n2cnc3c(=O)[nH]cnc32)cc1
inactive: [1] -8.6% | [2] -12.9% | [3] -13.3% | [4] -9.45% | [5] -4.9% | [6] -7.85%

CC(C)NC(N)=O
inactive: [1] 29.8% | [2] 16% | [3] 26.4% | [4] 19.1% | [5] 2.35% | [6] 16.4%

COc1ccc(-c2c3nc(c(-c4ccc(OC)cc4)c4[n-]c(c(-c5ccc(OC)cc5)c5nc(c(-c6ccc(OC)cc6)c6[n-]c2c2ccccc62)-c2ccccc2-5)c2ccccc42)-c2ccccc2-3)cc1.[Zn+2]
inactive: [1] -21.1% | [2] -18.7% | [3] -29.9% | [4] 6.75% | [5] 16.6% | [6] -22.1%

CS(=O)(=O)CC(=O)c1ccc(O)cc1O
inactive: [1] 4.55% | [2] 3.55% | [3] -0.6% | [4] -43.2% | [5] -13.1% | [6] -7%

O=C(NCCCl)NCC1CCCCO1 (centres undefined)
inactive: [1] -2.8% | [2] 7% | [3] 0.2% | [4] -76.3% | [5] -3.9% | [6] -12%

O=C(CCC(O)c1ccccc1)c1ccccc1 (centres undefined)
inactive: [1] -13.6% | [2] -12.3% | [3] -9.3% | [4] -10.9% | [5] 0% | [6] 2.35%

COc1ccc(NS(=O)c2cccc(C)c2)cc1 (centres undefined)
inactive: [1] -8.05% | [2] -11.1% | [3] -16.1% | [4] -18.3% | [5] -3.1% | [6] 9.4%

CCCCN(CCO)CC(O)Cn1cnc2c(N)ncnc21 (centres undefined)
inactive: [1] 17.4% | [2] 13.9% | [3] 8.85% | [4] 0.7% | [5] -5.65% | [6] 21.3%

CC(=O)Nc1nnc(C)o1
inactive: [1] -0.85% | [2] -3.5% | [3] -1.55% | [4] -40.6% | [5] 10.3% | [6] -2.05%

CC(C)C(N)C(=O)NCC(=O)NCC(=O)O (stereo not drawn) (H-[ξV]-Gly-Gly-OH)
inactive: [1] -9.4% | [2] -22.2% | [3] -20.4% | [4] -8.15% | [5] -28.8% | [6] -23.4%

Nc1nc(-c2ccccc2)c(N=Nc2cccc(Cl)c2)s1
inactive: [1] -10.7% | [2] -4% | [3] -11.4% | [4] -48% | [5] -2% | [6] -10.8%

CCOC(=O)C1=C(C(=O)c2ccccc2)C(c2ccc([N+](=O)[O-])cc2)C(C(=O)c2ccccc2)=C(C(=O)OCC)N1
inactive: [1] -6.5% | [2] 1.6% | [3] -4% | [4] 14.2% | [5] -10.9% | [6] 7.5%

O=C(NI1OC(=O)c2ccccc21)c1ccc(Cl)cc1
inactive: [1] -9% | [2] 6.05% | [3] -38% | [4] -17.5% | [5] -33.6% | [6] -5.6%

N/C(=N/O)c1cn(C2OC(CO)C(O)C2O)c2ncnc(NO)c12 (centres undefined)
inactive: [1] 9.65% | [2] -20.6% | [3] -0.2% | [4] -1.15% | [5] -16.1% | [6] 4.1%

CC1(c2ccc[n+](Cc3ccccc3)c2)OCCO1
inactive: [1] -15.7% | [2] -31.1% | [3] -12.8% | [4] -11.2% | [5] -39.6% | [6] -27.1%

Cc1cc(N(CCO)CCO)c2ccc3cc4ccccc4cc3c2n1
inactive: [1] 38.5% | [2] 16.6% | [3] 9.35% | [4] 8.3% | [5] 18.3% | [6] 23.9%

O=C(O)c1cccc(S(=O)(=O)NN2C(=O)CSC2c2ccccc2)c1 (centres undefined)
inactive: [1] -22.4% | [2] -18.5% | [3] 5.55% | [4] 4.45% | [5] 3.7% | [6] -11.3%

CN(C)c1ccc(C2N(C)CCN2C)cc1
inactive: [1] -10.4% | [2] 6.85% | [3] 9.85% | [4] -1.8% | [5] -7.5% | [6] -12.8%

N/N=C1/CCCc2nonc21
inactive: [1] -19.7% | [2] -17.1% | [3] -29.4% | [4] -22.2% | [5] -25.4% | [6] -48.4%

CC1=CC(C)(C)N=C2SC(c3ccc(N)cc3)=NN12
inactive: [1] 25% | [2] 1.7% | [3] 3.55% | [4] 5.9% | [5] 18.5% | [6] 28.4%

NCCCNCCCCNC(=O)C(O)NC(=O)CCCCCCN=C(N)N (centres undefined)
inactive: [1] -2.7% | [2] -11.2% | [3] -2.05% | [4] 11.4% | [5] 3.4% | [6] -1.6%

COc1ccc(/C=[N+](\[O-])[C@H](COCc2ccccc2)c2ccccc2)cc1
inactive: [1] 18.4% | [2] -18.3% | [3] 0.05% | [4] -1.6% | [5] 6.6% | [6] 4.3%

CCOC(=O)C(=O)SCC(NC(=O)OCc1ccccc1)C(=O)O (centres undefined)
inactive: [1] -12.9% | [2] -4.95% | [3] 11.7% | [4] -1.95% | [5] 7.75% | [6] -12.2%

CC1(C)COC2(CC(C)(C)OC2(C)C)OC1
inactive: [1] -1.45% | [2] 0.8% | [3] -6% | [4] -40.8% | [5] -7.25% | [6] 14.8%

CNCCN(C)Cc1ccccc1
inactive: [1] -17.4% | [2] -24.6% | [3] -3.8% | [4] 11% | [5] 10.7% | [6] -8.3%

CC(C)N(CCC#N)C(=S)Nc1cccc(C(F)(F)F)c1
inactive: [1] 21.6% | [2] 13.2% | [3] 25.1% | [4] 0.25% | [5] 12.2% | [6] -2.85%

Cc1ccc(S(=O)(=O)c2ccc(C)cc2[N+](=O)[O-])cc1
inactive: [1] 21.8% | [2] -7.5% | [3] 18.5% | [4] -4.95% | [5] 45.7% | [6] -9.75%

N#Cc1ccccc1OCCCCOc1ccccc1C#N
inactive: [1] 8.7% | [2] 14% | [3] 15.2% | [4] 14.2% | [5] 18.7% | [6] 16.1%

CN(Cc1cnc2nc(N)nc(N)c2n1)c1ccc(C(=O)NC(CCCCN)C(=O)O)cc1 (centres undefined)
inactive: [1] -0.05% | [2] -9.4% | [3] -0.05% | [4] -15.8% | [5] -2.05% | [6] 30.9%

COc1ccc(C2=CC(=O)C(C)(C#N)CC2)cc1 (centres undefined)
inactive: [1] 3.9% | [2] 25.9% | [3] -4% | [4] 25.1% | [5] 34% | [6] 4.8%

O=C1OCC(CN2CCC(n3c(=O)[nH]c4ccccc43)CC2)=C1c1ccccc1
inactive: [1] -12.2% | [2] -4.65% | [3] -7.15% | [4] -25.7% | [5] -10.6% | [6] -35.9%

CC(C)CC(=O)NC(Nc1ccc(S(=O)(=O)Nc2ncccn2)cc1)(C(F)(F)F)C(F)(F)F
inactive: [1] -2.9% | [2] -9.95% | [3] 14.3% | [4] 20.6% | [5] -5.8% | [6] 6.8%

COc1cccc(C(C#N)c2cnc3ccccc3n2)c1 (centres undefined)
inactive: [1] 27.4% | [2] 14.6% | [3] 10.1% | [4] 33.2% | [5] 37.1% | [6] 27.4%
